Assay [1] can be described thus: binders of probe aFSTL3 on microarray, primary screen, stem cell growth factor project, biochemical, small-molecule microarray, fluorescence 635/667 (AID 1064).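 Further: measures binding of the biotinylated anti-FSTL3 antibody to printed compounds.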 Conditions: higher = more signal.
Assay [2] is described as follows: binders from COS7 lysate, DM2A8 probe, primary screen, torsin A project, cell lysate, small-molecule microarray, fluorescence 635/667 (AID 1065). Conditions: higher = more signal, COS7 lysate expressing mutant human TOR1A.
Assay [3] can be described thus: binders of probe aFGF2 on microarray, primary screen, stem cell growth factor project, biochemical, small-molecule microarray, fluorescence 635/667 (AID 1067).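 Further: measures binding of biotinylated aFGF2 protein to printed compounds on slides; z-score merges feature fluorescence and signal-to-noise across triplicate slides.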 Conditions: higher = more signal.
Assay [4] can be described thus: binders of probe aFGF10 on microarray, primary screen, stem cell growth factor project, biochemical, small-molecule microarray, fluorescence 635/667 (AID 1071).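 Further: score merges 667 nm spot intensity and signal to noise from triplicate slides.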 Conditions: higher = more signal.
The target in assay [5] is Neurogenic locus notch homolog protein 2 (Homo sapiens) (UniProt Q04721). Nature of the assay: Notch2 binders on small-molecule microarrays, primary screen, biochemical, small-molecule microarray, 635 nm fluorescence, stem cell growth factors (AID 1073). As to conditions: Notch2 binding, higher = more signal.
Assay [6] addresses Pro-neuregulin-1, membrane-bound isoform (Homo sapiens) (UniProt Q02297). Kind of assay: NRG1 binders on small-molecule microarrays, primary screen, psychiatric disease protein project, biochemical, small-molecule microarray, fluorescence 635/667 (AID 1075).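 Further: score combines 667 nm spot fluorescence with signal to noise.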 As to conditions: NRG1 binding, 635 nm fluorescence, higher = more signal.
In assay [7] the test system is Neuregulin-1 EGF-like domain. Kind of assay: binders of neuregulin-1 EGF-like domain, primary screen, biochemical, small-molecule microarray, 635 nm fluorescence (AID 1081).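 Further: binding of the protein to compounds printed on small-molecule microarray slides.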 Conditions: small-molecule microarray binding, higher = more signal.
Assay [8] can be described thus: FRG1 promoter luciferase signal modulators, primary screen, FRG1 inhibition for FSHD, cell-based, C2C12 myotubes, firefly/Renilla luciferase, luminescence (AID 1084). Conditions: higher = more signal, called active from +8 up or from −8 down.
A short description of assay [9]: binders of probe aFST on microarray, primary screen, stem cell growth factor project, biochemical, small-molecule microarray, fluorescence 635/667 (AID 1086).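 Further: score merges 667 nm fluorescence with signal-to-noise of each printed compound spot.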 As to conditions: higher = more signal.
Assay [10] can be described thus: binders of probe aHhip on microarray, primary screen, stem cell growth factor project, biochemical, small-molecule microarray, fluorescence 635/667 (AID 1087).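 Further: score merges spot fluorescence at 667nm with spot signal to noise ratio.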 Conditions: higher = more signal.
For assay [11], the system named is PRMT1 (protein arginine N-methyltransferase 1). Nature of the assay: PRMT1 binders on small-molecule microarrays, primary screen, biochemical, small-molecule microarray, 635 nm fluorescence (AID 1088).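 Further: binding of Prmt1 protein to compounds spotted on small-molecule microarray slides.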 As to conditions: small-molecule microarray binding, higher = more signal.
The nature of assay [12]: yeast growth modulation, basal conditions, primary screen, YJM789 clinical isolate, OD600, 24 h (AID 1089).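 Further: growth of clinical yeast isolate S. cerevisiae YJM 789 seeded 1000 cells per well; test concentration not given here.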 Conditions: S. cerevisiae YJM789 growth, higher = more signal, called active from +8 up or from −8 down.
Assay [13] in a line: fission yeast growth modulation, primary screen, strain 972, OD600, 24 h, no modulator (AID 1090).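 Further: basal condition with compound alone and no growth modifier present; test concentration not given here.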 As to conditions: S. pombe 972 growth, higher = more signal, called active from +8 up or from −8 down.
The nature of assay [14]: S. cerevisiae growth modulation with rapamycin, primary screen, strain BY4716, OD600, 96 h (AID 1091). Further: test concentration not given here. As to conditions: higher = more signal, called active from +8 up or from −8 down.
Assay [15] addresses Torsin-1A-interacting protein 2 (Homo sapiens) (UniProt Q8NFQ8). Nature of the assay: LULL1 binders on small-molecule microarray, primary screen, cell lysate, human LULL1 lysate, 635/667 nm fluorescence (AID 1092).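 Further: score merges per-feature 667 nm fluorescence with signal-to-noise.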 Conditions: hLULL1 lysate binding, 635 nm fluorescence, higher = more signal.
Assay [16] is described as follows: E. coli growth modulation, two-sided OD650, primary screen, E. coli filamentation project, strain DRC41, 24 h (AID 1093).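 Further: MC1000 strain lacking acrAB efflux and sulA so SOS filamentation is blocked; test concentration not given here.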 Conditions: OD650, 24 h, higher = more signal, called active from +8 up or from −8 down.
The nature of assay [17]: small-molecule microarray binders of probe aLefty2, primary screen, biochemical, biotinylated probe, 635/667 nm fluorescence (AID 1094).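 Further: score merges spot fluorescence near 667 nm with spot signal-to-noise ratio.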 As to conditions: higher = more signal.
Assay [18] concerns Noggin (protein binding on small-molecule microarray). Kind of assay: Noggin binders on small-molecule microarray, primary screen, biochemical, 635/667 nm fluorescence (AID 1095).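 Further: score merges 667 nm feature fluorescence with signal to noise over triplicate slides.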 Conditions: 635 nm fluorescence, higher = more signal.
For assay [19], the target named is Neurogenic locus notch homolog protein 3 (Homo sapiens) (UniProt Q9UM47). Kind of assay: NOTCH3 binders on small-molecule microarray, primary screen, biochemical, 635/667 nm fluorescence (AID 1096). As to conditions: NOTCH3 binding, 635 nm fluorescence, higher = more signal.
Assay [20] can be described thus: small-molecule microarray binders of probe aEGFR, primary screen, biochemical, biotinylated probe, 635/667 nm fluorescence (AID 1097).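 Further: probe is a biotinylated anti-EGFR antibody binding compounds printed on slides; score combines fluorescence near 667 nm and signal to noise of each spot.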 Conditions: higher = more signal.

Calls of active or inactive are those of the source.

Sequence of Neurogenic locus notch homolog protein 3 (Homo sapiens) (Q9UM47 whole entry, looked up): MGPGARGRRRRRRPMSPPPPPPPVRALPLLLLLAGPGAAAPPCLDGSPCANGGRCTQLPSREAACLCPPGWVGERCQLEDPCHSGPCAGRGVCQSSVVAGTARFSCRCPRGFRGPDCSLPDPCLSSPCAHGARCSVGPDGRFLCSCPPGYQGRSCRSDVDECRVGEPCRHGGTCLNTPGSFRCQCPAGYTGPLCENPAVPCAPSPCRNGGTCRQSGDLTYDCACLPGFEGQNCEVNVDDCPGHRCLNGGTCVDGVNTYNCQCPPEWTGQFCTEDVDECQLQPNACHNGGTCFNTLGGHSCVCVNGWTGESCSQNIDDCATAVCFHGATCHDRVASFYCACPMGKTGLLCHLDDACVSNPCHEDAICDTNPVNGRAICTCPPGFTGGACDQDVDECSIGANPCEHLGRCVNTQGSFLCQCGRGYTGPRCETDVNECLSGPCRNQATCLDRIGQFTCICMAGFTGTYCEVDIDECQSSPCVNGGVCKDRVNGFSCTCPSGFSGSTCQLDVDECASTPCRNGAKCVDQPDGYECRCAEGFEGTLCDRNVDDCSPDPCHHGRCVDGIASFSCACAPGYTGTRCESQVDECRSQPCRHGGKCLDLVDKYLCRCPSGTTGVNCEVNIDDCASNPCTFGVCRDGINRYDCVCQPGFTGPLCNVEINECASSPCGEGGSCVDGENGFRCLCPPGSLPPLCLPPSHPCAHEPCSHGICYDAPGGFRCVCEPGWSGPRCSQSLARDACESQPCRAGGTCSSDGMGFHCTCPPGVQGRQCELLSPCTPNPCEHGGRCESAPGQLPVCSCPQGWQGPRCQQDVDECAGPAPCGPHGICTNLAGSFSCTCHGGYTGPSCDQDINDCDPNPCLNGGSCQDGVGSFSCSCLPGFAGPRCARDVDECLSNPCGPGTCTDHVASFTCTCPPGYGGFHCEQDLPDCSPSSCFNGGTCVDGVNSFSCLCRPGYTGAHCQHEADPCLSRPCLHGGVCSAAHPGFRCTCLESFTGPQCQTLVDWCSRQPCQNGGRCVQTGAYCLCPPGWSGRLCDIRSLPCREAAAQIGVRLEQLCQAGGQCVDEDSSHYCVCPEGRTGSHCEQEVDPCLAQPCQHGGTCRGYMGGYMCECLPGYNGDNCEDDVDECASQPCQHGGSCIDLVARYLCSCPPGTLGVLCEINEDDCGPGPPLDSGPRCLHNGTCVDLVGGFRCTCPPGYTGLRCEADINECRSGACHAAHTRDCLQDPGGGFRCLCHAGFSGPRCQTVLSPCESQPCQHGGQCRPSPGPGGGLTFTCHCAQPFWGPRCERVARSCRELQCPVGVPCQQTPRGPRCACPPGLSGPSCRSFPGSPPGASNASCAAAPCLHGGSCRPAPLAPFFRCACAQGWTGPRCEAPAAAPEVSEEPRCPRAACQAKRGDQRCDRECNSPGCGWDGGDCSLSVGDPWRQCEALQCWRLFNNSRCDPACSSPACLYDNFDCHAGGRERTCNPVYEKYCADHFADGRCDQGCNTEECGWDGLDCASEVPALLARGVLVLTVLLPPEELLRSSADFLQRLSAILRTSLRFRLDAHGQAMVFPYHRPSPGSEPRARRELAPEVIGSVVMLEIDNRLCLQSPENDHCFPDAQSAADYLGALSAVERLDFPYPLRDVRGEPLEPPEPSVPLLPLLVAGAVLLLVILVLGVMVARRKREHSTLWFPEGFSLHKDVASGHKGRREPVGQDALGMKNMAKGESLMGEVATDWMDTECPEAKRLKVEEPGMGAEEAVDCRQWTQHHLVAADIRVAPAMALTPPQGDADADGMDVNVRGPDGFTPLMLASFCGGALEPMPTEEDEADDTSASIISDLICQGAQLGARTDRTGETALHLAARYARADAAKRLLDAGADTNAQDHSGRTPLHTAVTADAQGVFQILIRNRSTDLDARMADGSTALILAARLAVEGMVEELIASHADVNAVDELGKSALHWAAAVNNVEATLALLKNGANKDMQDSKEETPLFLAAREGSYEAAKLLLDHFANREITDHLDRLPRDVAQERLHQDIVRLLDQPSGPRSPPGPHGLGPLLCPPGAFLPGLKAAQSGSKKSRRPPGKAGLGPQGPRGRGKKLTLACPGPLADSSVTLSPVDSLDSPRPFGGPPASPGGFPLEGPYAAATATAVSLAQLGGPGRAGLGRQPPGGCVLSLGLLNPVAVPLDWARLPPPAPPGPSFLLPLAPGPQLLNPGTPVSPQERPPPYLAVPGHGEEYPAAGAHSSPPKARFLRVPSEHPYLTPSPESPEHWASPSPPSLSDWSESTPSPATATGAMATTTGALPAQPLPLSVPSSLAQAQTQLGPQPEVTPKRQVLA
Sequence of Torsin-1A-interacting protein 2 (Homo sapiens) (Q8NFQ8 whole entry, looked up): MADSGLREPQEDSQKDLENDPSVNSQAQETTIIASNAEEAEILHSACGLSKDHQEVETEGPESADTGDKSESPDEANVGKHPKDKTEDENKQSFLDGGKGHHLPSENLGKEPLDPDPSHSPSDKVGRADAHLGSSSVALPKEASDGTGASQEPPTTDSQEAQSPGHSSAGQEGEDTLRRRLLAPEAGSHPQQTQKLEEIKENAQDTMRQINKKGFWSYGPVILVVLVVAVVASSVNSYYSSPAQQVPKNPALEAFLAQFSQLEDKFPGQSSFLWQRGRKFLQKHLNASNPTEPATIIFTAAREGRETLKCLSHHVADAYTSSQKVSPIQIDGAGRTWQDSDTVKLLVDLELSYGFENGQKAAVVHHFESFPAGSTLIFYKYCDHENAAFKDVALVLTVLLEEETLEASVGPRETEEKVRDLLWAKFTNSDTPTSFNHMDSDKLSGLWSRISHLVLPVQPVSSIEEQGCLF
Sequence of Pro-neuregulin-1, membrane-bound isoform (Homo sapiens) (Q02297 whole entry, looked up, the tested form may be a part, canonical isoform): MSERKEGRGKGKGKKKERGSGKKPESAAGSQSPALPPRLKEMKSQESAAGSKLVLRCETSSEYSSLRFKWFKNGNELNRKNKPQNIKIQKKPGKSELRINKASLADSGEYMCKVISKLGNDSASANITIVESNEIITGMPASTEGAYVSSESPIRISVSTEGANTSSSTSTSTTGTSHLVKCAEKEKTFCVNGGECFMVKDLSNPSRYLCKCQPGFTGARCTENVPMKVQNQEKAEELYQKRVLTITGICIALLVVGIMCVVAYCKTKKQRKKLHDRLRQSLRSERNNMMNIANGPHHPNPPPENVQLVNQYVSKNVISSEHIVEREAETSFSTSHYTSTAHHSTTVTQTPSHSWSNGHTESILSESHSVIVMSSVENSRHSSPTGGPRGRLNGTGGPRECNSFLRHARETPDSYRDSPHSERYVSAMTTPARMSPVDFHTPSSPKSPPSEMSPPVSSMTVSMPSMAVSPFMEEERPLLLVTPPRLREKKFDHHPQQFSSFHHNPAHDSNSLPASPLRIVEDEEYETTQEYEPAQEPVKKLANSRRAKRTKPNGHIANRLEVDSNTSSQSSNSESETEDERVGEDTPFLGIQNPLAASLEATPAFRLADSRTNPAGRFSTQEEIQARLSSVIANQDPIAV

Take `NC(=O)[C@@H]1[C@H]2C(=O)O[C@H](c3ccccc3)[C@H](c3ccccc3)N2[C@H](c2ccccc2OCCO)[C@@]12C(=O)Nc1ccc(C#CCCO)cc12`: the composite z-score in assay [1] is -0.159; in assay [2], 0.45; in assay [3], -0.0502; in assay [4], -0.0477; in assay [5], 0.0307; in [6] it was 0.352. For the same compound, the composite z-score was 0.0434 in assay [7]; -0.0579 in [9]; -0.236 in assay [10]; -0.155 in [11]; 0.417 in [15]; -0.143 in [17]. In addition, the composite z-score in assay [18] is -0.209; in assay [19], -0.196; in [20] it was -0.131. In addition, the z-score was 0.7 (inactive) in assay [8]; 0.566 (inactive) in assay [12]; -0.145 (inactive) in assay [13]; 2.38 (inactive) in assay [14]; 0.973 (inactive) in [16].
`C=CCNC(=O)[C@H]1[C@@H]2C(=O)O[C@@H](c3ccccc3)[C@@H](c3ccccc3)N2[C@@H](c2ccc(O)cc2)[C@]12C(=O)N(C(=O)OCCOC)c1ccc(C#CC3(O)CCCCCC3)cc12`: the composite z-score in assay [1] stood at 0.228; in [2], 0.494; in assay [3], 0.0789; in assay [4] it was 0.875; in [5] it was 0.793; in [6], 1.2. The composite z-score was 1.27 in assay [7]; 0.229 in assay [9]; 0.142 in assay [10]; 1.55 in assay [11]; 2.45 in assay [15]; 0.0026 in assay [17]. Further, the values for the composite z-score in assay [18], in assay [19] and in assay [20] were 0.147, 0.838 and 0.0638, respectively. In addition, the z-score in [8] was 0.168 (inactive); in [12], 0.729 (inactive); in [13], -0.932 (inactive); in assay [14], 0.943 (inactive); in assay [16], 1.87 (inactive).
`C=CCOC(=O)[C@H]1[C@@H]2C(=O)O[C@@H](c3ccccc3)[C@@H](c3ccccc3)N2[C@@H](c2ccc(OCCOC(=O)[C@H]3C[C@H]4C(=O)N[C@@H](CCCCN(C)C)C(=O)N4[C@H]3c3ccc(O)cc3)cc2)[C@]12C(=O)Nc1ccccc12`: the composite z-score in [1] is 0.27; in assay [2] it was 0.91; in assay [3], -0.033; in assay [4], 0.445; in assay [5], 0.349; in [6], -0.013. In addition, the composite z-score came to 1.19 in assay [7]; 0.86 in assay [9]; 0.0524 in assay [10]; 1.54 in [11]; 2.49 in assay [15]; 0.155 in [17]. Besides, the composite z-score stood at 1.83 in assay [18], 1.06 in assay [19] and 0.0088 in assay [20]. Also, the z-score in assay [8] was 0.139 (inactive); in assay [12] it was -0.0535 (inactive); in assay [13] it was -1.03 (inactive); in assay [14] it was -0.713 (inactive); in assay [16], -0.296 (inactive).
Consider `CCC[C@@H]1C[C@@]1(CCC)[C@@H](NC(=O)c1cccs1)c1ccc(Cl)cc1`, for which the composite z-score in assay [1] was 1.38; in assay [2], -0.553; in assay [3], -0.0861; in assay [4], -0.092; in assay [5], -1.6; in [6], 0.161. The composite z-score in [7] is -0.405; in assay [9] it was -0.711; in assay [10] it was -0.254; in [11], 0.0333; in assay [15] it was 1.4; in [17], 0.0395. Besides, the composite z-score is -1.87 in [18], -0.118 in assay [19] and -0.435 in assay [20]. Moreover, the z-score in assay [8] is -2.04 (inactive); in [12], -0.5 (inactive); in [13], -3.76 (inactive); in assay [14], -0.454 (inactive); in [16], 0.102 (inactive).
In the case of `COC(=O)[C@@]1(Cc2ccccc2)[C@H]2c3cc(C(=O)N4CCCC4)n(Cc4ccccc4)c3C[C@H]2CN1C(=O)c1ccccc1`, the composite z-score is 0.425 in [1]; -0.463 in assay [2]; 0.113 in assay [3]; 0.742 in assay [4]; 1.69 in [5]; 1.6 in assay [6]. For the same compound, the composite z-score is 1.01 in [7]; 1.54 in assay [9]; -0.135 in assay [10]; -0.089 in [11]; 3.41 in [15]; 0.432 in assay [17]. Moreover, the composite z-score in assay [18] stood at 0.0362; in [19] it was 1.05; in [20], 0.416. Moreover, the z-score in assay [8] was -1.15 (inactive); in assay [12], -0.0324 (inactive); in [13], 0.58 (inactive); in [14], 1.55 (inactive); in assay [16], -0.745 (inactive).
On to `COCCOC(=O)N1C(=O)[C@@]2(c3ccccc31)[C@H](c1ccc(OCCO)cc1)N1[C@H](c3ccccc3)[C@H](c3ccccc3)OC(=O)[C@H]1[C@@H]2C(=O)NC[C@H](O)c1ccccc1`, for which the composite z-score was -0.115 in assay [1]; 0.537 in assay [2]; 0.0276 in assay [3]; 0.228 in assay [4]; 0.614 in [5]; 1.52 in assay [6]. The composite z-score in assay [7] was 1.35; in assay [9], 0.576; in [10], -0.0753; in assay [11] it was 1.53; in [15], 3.09; in assay [17], 0.187. Moreover, the composite z-score was 1.19 in assay [18], 1.04 in assay [19] and -0.0759 in assay [20]. Also, the z-score in assay [8] was -1.51 (inactive); in [12], 2.2 (inactive); in assay [13], 0.892 (inactive); in assay [14], 6.77 (inactive); in assay [16] it was -0.0625 (inactive).

(Values after PubChem BioAssay.)
